# CCHFV vOTU inh: blocks the CCHF virus ovarian tumor domain protease. CCHFV vOTU protease, Pep-AMC fluorescence. actives 0.55% (n = 370,000). inhibition, % at 11.5 µM; in the data active = inhibition above about 30%; note: 0% = vehicle wells with enzyme and 100% = no enzyme wells
# PriA SSB inh: blocks PriA binding to SSB C-terminal tail. AlphaScreen SSBct-PriA binding, biotinylated peptide. inhibition, % at 33 µM. AID 1272365. actives 0.6% (n = 430,000); in the data active = inhibition mostly above about 37%, no sharp cut-off; inactive = mostly below about 20%;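 note: plate controls were negative control peptide for no effect and reference peptide for full effect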
# VHR inh abs: inhibitors of human VHR1 phosphatase (DUSP3) | P51452 | recombinant VHR phosphatase, pNPP absorbance | inhibition, % at 13.3 µM | actives 0.52% (n = 290,000) | AID 1654; in the data active = inhibition above about 50%
# Target sequence (P51452 whole entry, looked up): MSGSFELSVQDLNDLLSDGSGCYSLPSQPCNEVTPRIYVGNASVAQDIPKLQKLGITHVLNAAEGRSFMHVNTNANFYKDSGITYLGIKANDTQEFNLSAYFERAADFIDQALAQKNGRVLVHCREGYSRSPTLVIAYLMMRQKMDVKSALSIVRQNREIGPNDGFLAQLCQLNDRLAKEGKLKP
# Mtb hypoxia rep: reduces hypoxia-regulated biosensor signal in M. tuberculosis; M. tuberculosis hypoxia-regulated fluorescent reporter, fluorescence; fluorescence inhibition, % (no concentration beside the values); actives 0.1% (n = 300,000); AID 1159583; in the data active = fluorescence inhibition mostly above about 23%, no sharp cut-off; inactive = mostly below about 17%
# SARS 3CLpro inh: SARS-CoV 3CLpro protease inhibition | recombinant SARS-CoV 3CLpro, quenched FRET peptide cleavage | inhibition, % at 6 µM | actives 0.14% (n = 290,000) | AID 1706; in the data active = inhibition above about 12%
# * hit, by the source's call; · = not tested or not shown; ! = a repeat was not active. Most compounds without a hit are left out; they make up all but 1.3% or so of the library.
SMILES,CCHFV vOTU inh,PriA SSB inh,VHR inh abs,Mtb hypoxia rep,SARS 3CLpro inh
COc1cc2c(cc1OC)/C(=C/C(C)=O)OC2,5,·,·,·,·
O=c1cc2oc3cc(O)c(O)cc3c(-c3ccccc3O)c-2cc1O,·,-2,12,15,1
O=C(CCn1c2c(c3ccccc31)CCCC2)NNC(=O)c1ccc(Cl)c([N+](=O)[O-])c1,-4,-6,52*,-2,6
CCOP(=O)(Oc1ccccc1)c1c([N+](=O)[O-])cc(C(F)(F)F)cc1[N+](=O)[O-] (stereo not given),-7,5,-13,42*,-1
CCn1c(SCC(=O)Nc2ccc(Cl)cc2)nc2nc3c(cc2c1=O)CCCC3,4,3,60*,4,3
CCc1cc(=O)oc2cc(OCC(=O)NCCCn3ccnc3)ccc12,-1,39*,17,-5,-3
COc1ccccc1NS(=O)(=O)c1ccc(N/N=C(\C)C(C)C)c([N+](=O)[O-])c1,7,·,13,·,5
COc1ccccc1N1CCN(C2CCCN(C(=O)CCN3CCCCO3)C2)CC1 (stereo not given),9,-7,51*,5,-9
O=C(N/N=C\c1ccc(OC(=O)c2ccco2)cc1)c1cc[n+]([O-])cc1,·,24,·,·,·
O=C(Nc1nnc(C2CCCO2)o1)C1COc2ccccc2O1 (stereo not given),·,75*,·,·,·
COc1ccccc1NC(=O)c1ccc(NS(=O)(=O)c2ccc(C(C)(C)C)cc2)cc1,·,-4,·,·,·
CCOC(=O)C1CCN(c2ccc([N+](=O)[O-])c(C(C)=O)c2)CC1,3,-18,19,20,3
COc1ccccc1-n1ncc2c(C)nnc(SCC(=O)NCc3ccccc3Cl)c21,·,89*!,·,·,·
O=C(c1cccs1)N1N=C(c2ccccc2)CC1c1ccc2nccnc2c1 (stereo not given),·,37*,·,·,·
CN1CCN(c2nc3ccccc3nc2NS(=O)(=O)c2ccc(Br)cc2)CC1,-3,3,·,-9,·
Cc1ccc2sc(NNC(=O)c3ccc(N(C)C)cc3)nc2c1C,·,13,·,·,·
C=C(CN)c1nc2ccccc2[nH]1,·,5,·,·,·
OCC[C@H]1C[C@@H](O)[C@H](O)[C@]2(CCCc3ccccc3O2)O1,8,-14,·,·,·
O=C(c1ccc(Cl)s1)N1CCc2nc3ccccn3c(=O)c2C1,·,-17,·,·,·
OCCN(Cc1ccccc1)Cc1ncccc1O,-10,-2,·,8,·
O=C(CN1CCN(C(=O)CNC(=O)c2ccc3c(c2)OCO3)CC1)Nc1ccc(F)cc1,-18,53*,·,-8,·
CN(C(=O)c1ccc2c(=O)n3c(nc2c1)CCCCC3)c1ccccc1,4,-17,53*,·,-3
O=C(CCSc1nnc(-c2ccccc2)o1)N1CCOCC1,-1,-12,-10,40*,5
Cc1cc2cc(CNC(=S)NC3CCCCC3)ccc2n1C,-1,59*,8,-11,-4
Cc1ccc(CN2CCN(Cc3cn[nH]c3C3CCCCC3)CC2CCO)cc1 (stereo not given),5,0,52*,·,-3
SMILES,CCHFV vOTU inh,PriA SSB inh,VHR inh abs,Mtb hypoxia rep,SARS 3CLpro inh
COc1ccc(S(=O)(=O)N(CC(C)C)C2CCS(=O)(=O)C2)cc1 (stereo not given),·,12,·,·,·
Cc1c(C(=O)c2ccc(Cl)c(Cl)c2)cnc2cc3c(cc12)OCO3,-14,-9,54*,9,-2
CCCNC(=O)COC(=O)/C=C/c1cccc(F)c1,14,-27,26,-5,3
CN(c1ncnc2nc[nH]c12)C1CCCCC1,·,7,·,·,·
CC1CCN(c2nccnc2Oc2ccc(C(=O)N[C@H]3CCc4ccccc43)cc2)CC1,·,1,·,·,·
COc1ccc(Nc2nc(-c3ccccc3)c3cc(Cl)ccc3n2)c(OC)c1,·,24,·,·,·
COC(=O)[C@H](Cc1ccccc1)NC(=O)NCc1ccc(S(N)(=O)=O)cc1,-13,1,22,0,1
COc1ccccc1-c1cc(C(=O)NC2CCN(c3ccc(C(F)(F)F)cn3)C2)[nH]n1 (stereo not given),·,-3,·,·,·
O=C(NCCn1ccnc1-c1ncccn1)c1ccc(S(=O)(=O)N2CCOCC2)cc1,·,92*,·,·,·
O=C(/C=C(\c1ccc(Cl)cc1)n1cncn1)c1ccc(Cl)cc1,·,-9,0,36*,2
Cc1ccc(N2C(=O)C3C4C=CC(C3C2=O)C2C(=O)N(c3ccc(C)c(C)c3)C(=O)C42)cc1C (stereo not given),·,-10,·,·,·
O=C(CNC(=O)C1COc2ccccc2O1)NN=Cc1ccccc1Cl (stereo not given),·,-4,·,·,·
CC1CCC/C(=N\NC(=O)COc2ccc(Cl)cc2Cl)C1 (stereo not given),-12,·,23,·,8
O=C(c1cc([N+](=O)[O-])ccc1Cl)N1CCN(c2ccccc2)CC1,8,0,4,5,6
CCc1nnc(N/N=C/c2c(Cl)cccc2Cl)n1N,77*,·,8,·,-1
Cc1ccc(S(=O)(=O)NCCc2ccc3c(c2)CCCN3C)cc1Cl,·,38*,·,·,·
CCOC(=O)C1(CCCc2ccccc2)CCN(C(=O)CSC)CC1,0,-21,-4,17,1
CN1/C(=C/C(=S)NC(=O)C2(C)CC2(Cl)Cl)C(C)(C)c2ccccc21 (stereo not given),9,71*,17,3,3
CCOc1ccc(CN2CCNC(=O)C2CC(=O)NCc2ccccn2)cc1 (stereo not given),10,0,54*,12,-2
CN1/C(=C\C(=S)NC(=O)c2ccccc2Cl)C(C)(C)c2ccccc21,-4,17,4,5,-4
CCC(=O)c1ccc(OCC(O)CNCc2ccc(F)cc2)cc1 (stereo not given),12,6,30,3,-7
O=C(O)c1cc(-n2nnnc2SCc2ccc([N+](=O)[O-])cc2)ccc1Cl,2,-11,·,15,-5
O=C(CSc1ccc(-c2ccc3c(c2)OCO3)nn1)c1ccc(F)cc1,·,-10,·,·,·
O=C(CNC(=O)C1COc2ccccc2O1)N/N=C\c1ccccc1Cl (stereo not given),0,·,56*,·,-1
CN(C1=CC(=O)c2ccccc2C1=O)c1ccccc1,·,16,·,·,·
Cc1ccc(C)c(-c2ccc(=O)n(Cc3cccc(Br)c3)n2)c1,1,-7,53*,14,-2
COc1ccccc1-n1c(CNC(=O)c2cccs2)nnc1SCC(=O)Nc1ccc(F)cc1,·,-8,·,·,·
